Measured values taken from PubChem BioAssay (EPA / NIEHS).
Activity calls are given as the source filed them. The calls were made as follows: active = hit-call score of the fitted dose curve at least 0.9, where 1 is the maximum; inactive = score below 0.9.

Experiments:
[1] = biological target: Bile acid receptor (Homo sapiens) (UniProt Q96RI1); assay: ATG_IR1_CIS: Attagene CIS-FACTORIAL HepG2 Assay for human Nuclear Receptor Subfamily 1 Group H Member 4 (NR1H4), IR1 submotif (AID 2282946); details: IR1 reporter transcription, actives raise or lower the signal
Summary of the method: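 Readout: reporter transcript levels by RT-PCR with fluorescent capillary electrophoresis, from HepG2 cells transiently transfected with multiplexed cis-regulated reporters and dosed 24 h. Gain- or loss-of-signal fitted versus DMSO negative control.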

[2] = ATG_GRE_CIS: Attagene CIS-FACTORIAL HepG2 Assay for human Glucocorticoid Response Elements (GRE) (AID 2282947); details: HepG2 GRE cis-reporter, Attagene multiplex mRNA; actives raise or lower the signal
Summary of the method: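 Cells (HepG2) bearing transfected cis-promoter reporter transcription units were treated with chemical for 24 hours. Reporter mRNA was measured via RT-PCR with capillary electrophoresis, and activity was fitted in both directions relative to DMSO.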

[3] = ATG_ISRE_CIS: Attagene CIS-FACTORIAL HepG2 Assay for human Interferon Regulatory Factor 1 (IRF1) binding to an Interferon-Stimulated Response Element (ISRE) (AID 2282948); details: HepG2 ISRE cis-reporter (Attagene), mRNA transcription readout; actives raise or lower the signal
Summary of the method: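 Multiplexed mRNA reporter readout in human liver HepG2 cells: cis-element-driven reporters transfected, compound added for 24 h, transcripts amplified, fluorescently labelled and sized by capillary electrophoresis; curve fitting bidirectional against DMSO.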

[4] = ATG_M_32_CIS: Attagene CIS-FACTORIAL HepG2 Assay for M32 Transcription Factor (Internal Marker) (AID 2282949); details: HepG2 Attagene cis-factorial M32 reporter, mRNA; actives raise or lower the signal;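 also: background control marker of the multiplexed CIS panel rather than a real target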
Summary of the method: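 HepG2 human liver cells transiently transfected with cis-promoter-driven multiple reporter transcription units, dosed 24 h. Reporter mRNA quantified by RT-PCR, FAM-labelled primer extension, HpaI digest and capillary electrophoresis; bidirectional fit versus DMSO baseline.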

[5] = ATG_M_06_CIS: Attagene CIS-FACTORIAL HepG2 Assay for M06 Transcription Factor (Internal Marker) (AID 2282950); details: HepG2 Attagene CIS-FACTORIAL M06 internal marker reporter; actives raise or lower the signal
Summary of the method: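 Internal background marker within multiplexed cis-reporter HepG2 system. Cells transiently transfected, dosed 24 h; reporter mRNA measured by RT-PCR, HpaI digestion and capillary electrophoresis. Bidirectional fit relative to DMSO.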

[6] = biological target: Hypoxia-inducible factor 1-alpha (Homo sapiens) (UniProt Q16665); assay: ATG_HIF1a_CIS: Attagene CIS-FACTORIAL HepG2 Assay for human Hypoxia Inducible Factor 1 (HIF1A) (AID 2282951); details: HepG2 Attagene cis-factorial HIF1a reporter transcription; actives raise or lower the signal
Summary of the method: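 HepG2 cells transiently transfected with multiplexed cis-promoter reporter units; reporter mRNA read 24 h after dosing by RT-PCR, 6-FAM primer-extension labelling, HpaI digestion and capillary electrophoresis. Bidirectional fit versus DMSO baseline.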

[7] = biological target: Hepatocyte nuclear factor 6 (Homo sapiens) (UniProt Q9UBC0); assay: ATG_HNF6_CIS: Attagene CIS-FACTORIAL HepG2 Assay for human Hepatocyte Nuclear Factor 6 (HNF6) (AID 2282952); details: HepG2 Attagene cis-factorial HNF6 reporter transcription; actives raise or lower the signal
Summary of the method: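 First, HepG2 cells were transfected with the multiplexed cis reporter library and dosed with chemical for 24 h. Next, RNA was reverse-transcribed, PCR-amplified and fluorescently labelled. Finally, HpaI-digested fragments were read by capillary electrophoresis.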

[8] = biological target: Heat shock factor protein 1 (Homo sapiens) (UniProt Q00613); assay: ATG_HSE_CIS: Attagene CIS-FACTORIAL HepG2 Assay for human Heat Shock Transcription Factor 1 (HSE) (AID 2282953); details: HepG2 HSE cis-reporter, Attagene RNA transcription; actives raise or lower the signal
Summary of the method: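 HepG2 cells transfected with cis-promoter reporter units sensing endogenous transcription factor activity; reporter mRNA quantified 24 h post-dose by RT-PCR and capillary electrophoresis of 6-FAM-labelled products. Bidirectional fitting against DMSO.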

[9] = ATG_PBREM_CIS: Attagene CIS-FACTORIAL HepG2 Assay for human Phenobarbital-responsive Enhancer Module (PBREM) (AID 2282955); details: HepG2 PBREM cis-reporter, Attagene multiplexed transcription; actives raise or lower the signal
Summary of the method: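 HepG2 cells transiently transfected with multiple cis-regulated reporter transcription units; endogenous factor activity at the PBREM element measured as reporter mRNA 24 h after dosing, via RT-PCR and capillary electrophoresis of fluorescent fragments; bidirectional fitting versus DMSO.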

[10] = biological target: Paired box protein Pax-6 (Homo sapiens) (UniProt P26367); assay: ATG_Pax6_CIS: Attagene CIS-FACTORIAL HepG2 Assay for human Paired Box 6 (PAX6) (AID 2282956); details: HepG2 CIS-FACTORIAL PAX6 reporter transcription, RNA readout; actives raise or lower the signal
Summary of the method: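 Fluorescent RT-PCR products separated by capillary electrophoresis report PAX6-linked promoter mRNA in HepG2 cells 24 h post-dose. Curves fitted bidirectionally, DMSO as negative control.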

[11] = ATG_PXRE_CIS: Attagene CIS-FACTORIAL HepG2 Assay for human Pregnane X Receptor Element (PXRE) (AID 2282957); details: HepG2 Attagene CIS-FACTORIAL PXRE reporter, mRNA; actives raise or lower the signal
Summary of the method: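 After a 24 h chemical incubation, total RNA from transfected HepG2 cells was reverse-transcribed and reporter cDNA amplified, FAM-labeled, HpaI-digested and sized by capillary electrophoresis. DMSO served as baseline for bidirectional curve fitting.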

[12] = ATG_RORE_CIS: Attagene CIS-FACTORIAL HepG2 Assay for human RAR-related Orphan Receptor Element (RORE) (AID 2282959); details: HepG2 Attagene cis-factorial RORE reporter, mRNA; actives raise or lower the signal
Summary of the method: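 HepG2 cells transiently transfected with multiple cis-element reporter transcription units, exposed to chemical for 24 h. Reporter mRNA quantified by RT-PCR, 6-FAM primer-extension labeling, HpaI digestion and capillary electrophoresis; bidirectional fit versus DMSO baseline.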

[13] = ATG_Sox_CIS: Attagene CIS-FACTORIAL HepG2 Assay for human SRY-box transcription factor (SOX) (AID 2282960); details: HepG2 Attagene cis-factorial SOX reporter, mRNA; actives raise or lower the signal
Summary of the method: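 HepG2 cells transiently transfected with cis-element-driven multiple reporter transcription units, dosed 24 h; reporter mRNA measured by RT-PCR, FAM labelling, HpaI digestion and capillary electrophoresis. Bidirectional fit versus DMSO baseline.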

[14] = biological target: Transcription factor Sp1 (Homo sapiens) (UniProt P08047); assay: ATG_Sp1_CIS: Attagene CIS-FACTORIAL HepG2 Assay for human Specificity Protein 1 (Sp1) (AID 2282961); details: HepG2 Sp1 cis-reporter transcription, actives raise or lower the signal
Summary of the method: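 HepG2 cells transiently transfected with multiple reporter transcription units driven by cis-regulatory elements; Sp1-responsive reporter mRNA measured 24 h after dosing by RT-PCR and capillary electrophoresis fluorescence, fitted bidirectionally against DMSO baseline.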

[15] = ATG_SREBP_CIS: Attagene CIS-FACTORIAL HepG2 Assay for human Sterol Regulatory Element Binding (SREBP) (AID 2282962); details: HepG2 Attagene cis-factorial SREBP reporter, mRNA; actives raise or lower the signal
Summary of the method: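 Endogenous factor activity is measured in HepG2 through multiplexed reporter units under cis-element control. Following a 24 h incubation, reporter transcripts are reverse-transcribed, PCR-amplified and sized by capillary electrophoresis; activity is fitted in both directions relative to DMSO.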

[16] = biological target: Signal transducer and activator of transcription 3 (Homo sapiens) (UniProt P40763); assay: ATG_STAT3_CIS: Attagene CIS-FACTORIAL HepG2 Assay for human Signal Transducer and Activator of Transcription 3 (STAT3) (AID 2282963); details: HepG2, Attagene cis-factorial STAT3 reporter transcription; actives raise or lower the signal
Summary of the method: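 HepG2, MRTU-transfected, 24 h dosing. RNA → RT → PCR → FAM label → HpaI → CE. Bidirectional fit vs DMSO.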

[17] = ATG_TA_CIS: Attagene CIS-FACTORIAL HepG2 Assay for human TA Basal Promoter (AID 2282964); details: HepG2 Attagene CIS-factorial TA basal promoter reporter; actives raise or lower the signal
Summary of the method: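 HepG2 cells transiently transfected with multiple reporter units under cis promoter elements, reporting endogenous transcription factor activity; this endpoint tracks the TA basal promoter as background control. Reporter mRNA after 24 h dosing measured by RT-PCR/capillary electrophoresis; bidirectional fits versus DMSO.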

[18] = ATG_TCF_b_cat_CIS: Attagene CIS-FACTORIAL HepG2 Assay for human T-Cell-Factor with beta-catenin (TCF/b-cat) (AID 2282965); details: HepG2 TCF/beta-catenin cis-reporter transcription, actives raise or lower the signal
Summary of the method: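 In this cis-format system, transfected HepG2 cells report endogenous transcription factor activity. Readout after 24 h exposure is reporter transcript abundance from RT-PCR and capillary electrophoresis, analysed for gain or loss of signal versus DMSO.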

[19] = ATG_MRE_CIS: Attagene CIS-FACTORIAL HepG2 Assay for human Metal Responsive Element (MRE) (AID 2282954); details: HepG2 MRE cis-reporter transcription, Attagene multiplex; actives raise or lower the signal
Summary of the method: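 Cells were transfected with cis-promoter reporter transcription units, then dosed for 24 h. RNA was reverse-transcribed, amplified, fluorescently labelled and resolved by capillary electrophoresis, and activity was fitted in both directions relative to DMSO.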

[20] = ATG_PPRE_CIS: Attagene CIS-FACTORIAL HepG2 Assay for human Peroxisome Proliferator-activated Response Element (PPRE) (AID 2282958); details: HepG2 PPRE cis-element reporter, Attagene transcription factor profiling; actives raise or lower the signal
Summary of the method: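 HepG2 cells transiently transfected with multiplexed cis-element reporter units measure endogenous transcription factor activity. After 24 h compound exposure, reporter mRNA is quantified by RT-PCR, 6-FAM labeling, HpaI digestion and capillary electrophoresis; bidirectional fits are made against DMSO baseline.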

Measured: AC50

Chain of Hepatocyte nuclear factor 6 (Homo sapiens) (Q9UBC0 whole entry, looked up, the tested form may be a part): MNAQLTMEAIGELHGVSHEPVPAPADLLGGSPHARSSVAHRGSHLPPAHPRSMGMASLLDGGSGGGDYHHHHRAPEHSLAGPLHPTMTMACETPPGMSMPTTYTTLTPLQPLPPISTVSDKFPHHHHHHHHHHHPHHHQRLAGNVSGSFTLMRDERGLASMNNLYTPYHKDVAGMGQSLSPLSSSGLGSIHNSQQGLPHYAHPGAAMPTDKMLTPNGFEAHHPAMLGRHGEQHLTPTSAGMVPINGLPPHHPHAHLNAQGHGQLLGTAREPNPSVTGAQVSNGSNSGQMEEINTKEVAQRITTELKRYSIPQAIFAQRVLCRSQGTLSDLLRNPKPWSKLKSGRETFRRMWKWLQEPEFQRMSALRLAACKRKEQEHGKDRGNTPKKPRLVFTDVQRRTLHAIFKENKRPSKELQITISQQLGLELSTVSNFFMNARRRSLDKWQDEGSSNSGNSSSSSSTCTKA
Chain of Signal transducer and activator of transcription 3 (Homo sapiens) (P40763 whole entry, looked up): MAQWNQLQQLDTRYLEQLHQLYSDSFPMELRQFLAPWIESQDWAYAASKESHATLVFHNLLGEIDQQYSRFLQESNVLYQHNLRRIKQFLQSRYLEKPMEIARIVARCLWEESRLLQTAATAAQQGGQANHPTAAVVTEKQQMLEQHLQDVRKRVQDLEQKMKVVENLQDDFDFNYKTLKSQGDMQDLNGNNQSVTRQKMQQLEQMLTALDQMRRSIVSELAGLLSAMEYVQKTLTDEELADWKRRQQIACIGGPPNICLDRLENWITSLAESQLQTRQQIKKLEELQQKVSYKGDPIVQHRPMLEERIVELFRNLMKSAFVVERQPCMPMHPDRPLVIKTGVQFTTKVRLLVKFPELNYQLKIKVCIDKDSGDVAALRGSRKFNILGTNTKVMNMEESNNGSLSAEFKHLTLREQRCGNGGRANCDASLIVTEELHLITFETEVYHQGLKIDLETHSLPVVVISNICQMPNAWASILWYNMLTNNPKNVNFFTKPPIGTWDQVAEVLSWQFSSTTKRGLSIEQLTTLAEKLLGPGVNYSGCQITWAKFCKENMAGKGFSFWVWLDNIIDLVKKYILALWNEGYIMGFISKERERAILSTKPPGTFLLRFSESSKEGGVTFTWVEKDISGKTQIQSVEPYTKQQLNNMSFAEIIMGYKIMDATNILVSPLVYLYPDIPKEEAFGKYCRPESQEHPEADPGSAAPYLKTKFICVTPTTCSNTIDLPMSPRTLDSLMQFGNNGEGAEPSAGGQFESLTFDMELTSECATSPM
Chain of Bile acid receptor (Homo sapiens) (Q96RI1 whole entry, looked up): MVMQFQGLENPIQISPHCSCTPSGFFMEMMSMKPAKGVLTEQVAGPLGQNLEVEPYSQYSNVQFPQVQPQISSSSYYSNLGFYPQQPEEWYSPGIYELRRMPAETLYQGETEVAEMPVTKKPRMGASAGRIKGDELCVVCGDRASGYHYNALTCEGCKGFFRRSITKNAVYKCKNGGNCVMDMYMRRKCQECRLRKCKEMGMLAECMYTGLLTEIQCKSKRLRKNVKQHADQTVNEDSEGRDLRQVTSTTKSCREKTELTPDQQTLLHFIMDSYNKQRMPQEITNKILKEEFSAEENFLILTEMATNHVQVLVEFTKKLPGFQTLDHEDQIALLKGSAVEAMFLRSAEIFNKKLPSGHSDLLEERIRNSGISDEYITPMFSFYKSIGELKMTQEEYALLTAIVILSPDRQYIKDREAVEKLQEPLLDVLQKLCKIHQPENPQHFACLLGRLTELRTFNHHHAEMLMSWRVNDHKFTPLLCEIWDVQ
Chain of Paired box protein Pax-6 (Homo sapiens) (P26367 whole entry, looked up): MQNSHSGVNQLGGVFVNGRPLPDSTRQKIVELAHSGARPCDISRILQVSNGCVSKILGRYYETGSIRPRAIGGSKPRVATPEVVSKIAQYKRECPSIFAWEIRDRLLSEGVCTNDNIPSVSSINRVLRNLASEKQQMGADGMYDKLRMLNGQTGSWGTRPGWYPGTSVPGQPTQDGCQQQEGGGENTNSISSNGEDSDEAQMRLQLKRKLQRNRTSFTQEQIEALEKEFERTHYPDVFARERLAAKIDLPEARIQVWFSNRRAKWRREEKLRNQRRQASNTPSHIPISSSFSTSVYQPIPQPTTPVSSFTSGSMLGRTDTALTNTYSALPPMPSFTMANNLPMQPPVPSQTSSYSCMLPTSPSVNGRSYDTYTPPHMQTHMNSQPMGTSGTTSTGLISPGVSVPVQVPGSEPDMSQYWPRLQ
Chain of Heat shock factor protein 1 (Homo sapiens) (Q00613 whole entry, looked up): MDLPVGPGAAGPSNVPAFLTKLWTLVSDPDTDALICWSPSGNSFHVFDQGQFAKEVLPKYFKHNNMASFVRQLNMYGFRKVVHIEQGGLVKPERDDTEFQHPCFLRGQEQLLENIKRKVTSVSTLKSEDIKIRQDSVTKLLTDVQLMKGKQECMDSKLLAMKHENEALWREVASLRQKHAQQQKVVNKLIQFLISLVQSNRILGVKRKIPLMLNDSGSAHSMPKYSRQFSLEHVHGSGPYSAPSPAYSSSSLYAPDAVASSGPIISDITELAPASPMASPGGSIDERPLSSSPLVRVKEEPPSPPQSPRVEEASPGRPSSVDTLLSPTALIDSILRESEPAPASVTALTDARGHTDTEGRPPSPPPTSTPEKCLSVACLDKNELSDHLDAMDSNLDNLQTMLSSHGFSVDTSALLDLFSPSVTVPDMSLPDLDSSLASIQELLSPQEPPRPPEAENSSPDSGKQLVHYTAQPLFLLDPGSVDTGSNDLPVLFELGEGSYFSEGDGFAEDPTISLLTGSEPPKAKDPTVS
Chain of Hypoxia-inducible factor 1-alpha (Homo sapiens) (Q16665 whole entry, looked up): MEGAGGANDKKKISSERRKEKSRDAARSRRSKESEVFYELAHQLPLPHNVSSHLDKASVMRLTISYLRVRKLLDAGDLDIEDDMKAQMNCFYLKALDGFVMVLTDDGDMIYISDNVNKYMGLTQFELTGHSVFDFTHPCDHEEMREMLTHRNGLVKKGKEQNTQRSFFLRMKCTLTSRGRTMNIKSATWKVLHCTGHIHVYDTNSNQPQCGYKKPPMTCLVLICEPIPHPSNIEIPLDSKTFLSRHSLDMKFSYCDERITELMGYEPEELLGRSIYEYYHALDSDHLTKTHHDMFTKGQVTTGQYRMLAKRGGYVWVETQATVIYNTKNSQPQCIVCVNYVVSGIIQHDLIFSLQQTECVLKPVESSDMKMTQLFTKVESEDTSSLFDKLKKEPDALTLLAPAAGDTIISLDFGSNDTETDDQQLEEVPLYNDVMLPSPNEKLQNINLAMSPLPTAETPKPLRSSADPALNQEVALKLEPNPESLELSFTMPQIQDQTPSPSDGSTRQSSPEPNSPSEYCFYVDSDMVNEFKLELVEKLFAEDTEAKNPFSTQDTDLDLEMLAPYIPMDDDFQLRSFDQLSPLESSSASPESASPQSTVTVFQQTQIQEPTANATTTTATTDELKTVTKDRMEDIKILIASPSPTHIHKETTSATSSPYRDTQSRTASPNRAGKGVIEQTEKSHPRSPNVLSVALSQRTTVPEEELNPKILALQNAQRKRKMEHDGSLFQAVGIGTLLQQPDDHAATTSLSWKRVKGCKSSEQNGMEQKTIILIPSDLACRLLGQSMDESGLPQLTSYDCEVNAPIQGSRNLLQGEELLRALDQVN
Chain of Transcription factor Sp1 (Homo sapiens) (P08047 whole entry, looked up): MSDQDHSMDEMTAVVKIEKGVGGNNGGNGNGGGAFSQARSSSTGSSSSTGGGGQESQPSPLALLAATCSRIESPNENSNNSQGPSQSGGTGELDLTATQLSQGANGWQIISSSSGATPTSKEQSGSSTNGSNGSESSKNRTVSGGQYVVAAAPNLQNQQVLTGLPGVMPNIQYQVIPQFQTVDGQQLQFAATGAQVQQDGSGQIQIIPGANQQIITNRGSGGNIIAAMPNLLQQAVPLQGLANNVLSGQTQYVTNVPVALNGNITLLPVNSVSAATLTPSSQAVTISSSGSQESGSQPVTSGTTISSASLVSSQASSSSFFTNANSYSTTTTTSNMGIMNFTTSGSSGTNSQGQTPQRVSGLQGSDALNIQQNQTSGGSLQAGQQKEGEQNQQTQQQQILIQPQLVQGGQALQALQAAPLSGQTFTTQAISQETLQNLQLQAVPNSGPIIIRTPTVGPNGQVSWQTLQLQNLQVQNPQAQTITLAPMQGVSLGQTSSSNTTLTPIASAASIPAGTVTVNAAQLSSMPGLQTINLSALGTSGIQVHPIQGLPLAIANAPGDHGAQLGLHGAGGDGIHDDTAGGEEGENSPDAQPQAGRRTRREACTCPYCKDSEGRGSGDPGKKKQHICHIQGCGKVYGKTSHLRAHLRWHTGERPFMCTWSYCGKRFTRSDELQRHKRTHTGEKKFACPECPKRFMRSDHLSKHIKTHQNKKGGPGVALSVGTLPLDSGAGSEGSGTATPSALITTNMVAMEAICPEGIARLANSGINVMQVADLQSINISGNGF

CC(C)c1ccc(C(C)C)cc1
active: [6] 100 µM | [15] 152 µM
inactive: [1] | [2] | [3] | [4] | [5] | [7] | [8] | [9] | [10] | [11] | [12] | [13] | [14] | [16] | [17] | [18]

c1ccc2c(c1)c1cccc3ccc4cccc2c4c31
inactive: [1] | [2] | [3] | [4] | [5] | [6] | [7] | [8] | [19] | [9] | [10] | [11] | [13] | [14] | [15] | [16] | [17] | [18]

COc1c(Cl)c(Cl)c(Cl)c(Cl)c1Cl
inactive: [1] | [2] | [3] | [4] | [5] | [6] | [7] | [8] | [19] | [9] | [10] | [12] | [13] | [14] | [15] | [16] | [17]
active: [11] 26.2 µM

C=CC(C)(O)CCC=C(C)CCC=C(C)C (configuration not stated)
inactive: [1] | [4] | [20] | [12]
active: [2] 100 µM | [3] 170 µM | [5] 166 µM | [6] 170 µM | [7] 158 µM | [8] 163 µM | [19] 136 µM | [10] 134 µM | [11] 9.06 µM | [13] 148 µM | [14] 161 µM | [15] 114 µM | [16] 100 µM | [17] 146 µM
